This is a sample that favours compounds with a hit; in the whole collection about 4.2% have one here.
NALP3 yeast inh: NALP3 inflammasome inhibitors in reconstituted yeast, primary screen, luminescence, uHTS; 0.39% of 330,000 active; Yeast reconstituted NLRP3/ASC/caspase-1, beta-gal luminescence, 24 h; AID 2825, 2010; inhibition, % at 10 µM;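 active = inhibition of 50% or more; inactive = inhibition below 50%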;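 note: plate controls were induced DMSO wells for no effect and uninduced yeast grown without galactose for full effect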
TIM10 inh: growth inhibitors of isogenic TIM10 control yeast, primary screen, counter-screen for tim10-1 yeast inhibitor project, luminescence, uHTS. S. cerevisiae TIM10 strain growth, BacTiter-Glo luminescence, 24 h. inhibition, % at 10 µM. 1.4% of 330,000 active. AID 463195, 2010;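 active = inhibition of 40% or more at the single tested concentration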;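 note: wild-type TIM10 isogenic control strain grown at permissive 25 °C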
tim10-1 inh: growth inhibitors of tim10-1 mutant yeast, primary screen, luminescence, uHTS; S. cerevisiae tim10-1 ts strain growth, BacTiter-Glo, 24 h; 2.2% of 330,000 active; AID 463190, 2010; inhibition, % at 20 µM;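 active = inhibition of at least 40%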;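 note: mutant grown at 25 °C; 0% = DMSO wells with yeast and 100% = wells holding no yeast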
V-ATPase pHluor: regulators of yeast V-ATPase proton pumping, primary screen, pHLuorin cytosolic pH fluorescence | S. cerevisiae | 0.37% of 350,000 active | AID 504577, 2011 | response, % at 10 µM; in the data active = response mostly above about 7.3%, no sharp cut-off; inactive = mostly below about 5.4%; note: actives read high
NALP1 inh: NALP1 inflammasome inhibitors in reconstituted yeast, colorimetric, S. cerevisiae, triplicate retest | S. cerevisiae NALP1/ASC/caspase-1 growth, X-gal OD620, 72 h | AID 2071, 2009 | inhibition, % at 10 µM | 0.61% of 280,000 active; in the data active = inhibition mostly above about 24%, no sharp cut-off; inactive = mostly below about 32%
tim23-1 inh: growth inhibitors of tim23-1 mutant yeast, primary screen, luminescence, uHTS. S. cerevisiae tim23-1 growth, BacTiter-Glo luminescence, 24 h. inhibition, % at 20 µM. AID 463212, 2010. 1.3% of 330,000 active;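 active = growth inhibition of the mutant yeast at or above 50%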;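 note: temperature-sensitive mutant grown at 25 °C; plate controls were DMSO-treated mutant yeast for no effect and medium wells lacking yeast for full effect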
tim10 confirm: growth inhibitors of wild-type TIM10 yeast, confirmation, counter-screen for tim10-1 synthetic lethality project, single concentration, luminescence, S. cerevisiae; shares compounds with TIM10 inh; 63% of 4,600 active; S. cerevisiae tim10 strain growth, BacTiter-Glo luminescence, 24 h; inhibition, % at 10 µM;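 active = inhibition of yeast growth at or above a set limit in either of two replicates at 10 µM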;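 note: this counterscreen used the strain with wild-type TIM10; 0% = yeast with DMSO and 100% = medium wells lacking yeast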
* = called active by the depositor; . = not tested or not shown; ! = not confirmed by another sample.

SMILES	NALP3 yeast inh	TIM10 inh	tim10-1 inh	V-ATPase pHluor	NALP1 inh	tim23-1 inh	tim10 confirm
COc1ccc(Nc2c([N+](=O)[O-])ccc3c2=NC2(CCCCC2)N=3)cc1	39	38	36	-2	2	47	.
Cc1cc(C)c2c(=O)n3c(nc2c1)C(Cc1ccc(O)cc1)NC(=O)c1cc2ccccc2cc1-3 (stereo not drawn)	.	.	.	1	.	.	.
O=C(COC(=O)c1ccc([N+](=O)[O-])s1)Nc1ccc(F)cc1	42	74*	-34	1	.	37	77*
O=C(Nc1ccccc1C(=O)NCCc1ccccc1)c1ccco1	21	97*	21	1	-7	23	-10
C[C@]12C(=O)N(c3ccccc3)C(=O)N1[C@H]1c3ccccc3OC[C@@H]1[C@H]2c1ccccc1	13	42*	28	-2	.	46	47*
Fc1ccccc1/C=N/n1cc(-c2ccccc2)[nH]c1=S	32	45*	38	-1	.	22	47*
Cc1ccc(NC(=O)C2CCCN2S(=O)(=O)c2ccc(-c3ccc(=O)[nH]n3)s2)c(C)c1 (stereo not drawn)	10	-2	15	-7	-1	11	.
COc1cccc(CNS(=O)(=O)c2cc(Br)ccc2Br)c1	.	.	.	1	.	.	.
O=C(COC(=O)C1CC1)Nc1ccc(S(=O)(=O)N2CCOCC2)cc1	14	-1	11	0	.	14	.
O=C(NNc1ccccc1)/C(=C\c1cccnc1)NC(=O)c1ccccc1	17	-10	-42	-3	26	12	.
COc1ccc2cc3[n+](cc2c1OC)CCc1cc2c(cc1-3)OCO2	24	51*!	39	2	12	12	30
c1csc(C2C3=C(Nc4ncnn42)c2ccccc2OC3)c1 (stereo not drawn)	-4	43*	33	2	-2	33	15
C[C@@H]1CN([C@@H](C)CO)C(=O)CCCn2nncc2CO[C@H]1CN(C)C(=O)Nc1cccc(Oc2ccccn2)c1	.	.	.	-1	.	.	.
O=c1ccnc(SCCc2ccc([N+](=O)[O-])cc2)[nH]1	13	-13	16	10	.	9	.
O=C(COC(=O)c1cc(S(=O)(=O)N2CCOCC2)ccc1Cl)NCc1ccccc1	15	0	6	4	.	7	.
COc1ccc(S(=O)(=O)n2nc(OC(=O)c3ccc(C)cc3)cc2N)cc1	1	53*	34	2	2	39	35*
Cc1cc(C(=O)Cn2c(CO)nc3ccccc32)c(C)n1C	2	-28	-14	5	-14	-12	.
S=C(Nc1ccc(Br)cc1)NC1CCCC1	18	9	28	0	0	26	.
Cc1csc(NC(=O)c2ccc(C)c(S(=O)(=O)N3CCCCC3)c2)n1	12	9	24	3	6	26	.
N#C/C(=C\c1ccc(F)cc1)C(=O)NC1CCS(=O)(=O)C1 (stereo not drawn)	25	21	23	-1	-2	20	.
N#C/C(=C\c1ccc(C#N)cc1)C(=O)N1CCCC1	-2	50*	38	9	-2	47	34*
O=C1c2ccccc2S(=O)(=O)c2cc(N3CCc4ccccc4C3)ccc21	22	44*	35	.	.	37	28
CCOc1ccc(-c2nc3n(c(=O)c2C#N)CCCS3)cc1	30	97*	26	0	4	11	16
CC(=O)c1c(C)[nH]c(C(=O)N2CCN(c3ccccn3)CC2)c1C	13	0	0	-1	-8	2	.
CCOC(=O)C(=CNc1ccc(OC)cc1[N+](=O)[O-])C(=O)OCC	24	9	16	-1	-5	14	.
SMILES	NALP3 yeast inh	TIM10 inh	tim10-1 inh	V-ATPase pHluor	NALP1 inh	tim23-1 inh	tim10 confirm
CC(C)(C)CC(C)(C)NC(=O)Nc1cccc([N+](=O)[O-])c1	3	46*	39	-4	1	50	45*
Cc1ccc(S(=O)(=O)NCCSc2nnnn2-c2cc(C)ccc2C)cc1	-1	45*	30	1	-6	24	9
CCN1CCN(C(=S)c2ccc(OC)cc2)CC1	9	-18	12	-1	-28	5	.
CCCn1c(N)c(NCCN2CCOCC2)c(=O)n(CC(=O)NCc2ccccc2)c1=O	18	0	-4	2	20	-8	.
C/C(Cl)=C\Cn1c(O)c(N=NC(N)=S)c2cc(Br)ccc21	1	42*	22	-2	2	31	48*
Cc1cccc2nc(COc3ccc(-c4ccccc4)cc3)cn12	18	-3	23	.	0	26	.
O=C(NCc1cn(-c2ccccc2)nc1-c1ccc(F)cc1)c1cccc([N+](=O)[O-])c1	21	41*	33	-3	.	6	21
COC(=O)[C@@]12CCCCN1[C@H](c1ccc(-c3ccc(C(C)=O)cc3)cc1)[C@@H]1C(=O)N(C)C(=O)[C@@H]12	-3	26	23	-2	.	26	.
COc1cc(CCC(=O)Nc2ccc(Cl)c(C(F)(F)F)c2)cc(OC)c1OC	2	38	39	-3	24	32	.
O=S(=O)(c1cccc2cccnc12)N1CCN(Cc2ccccc2)CC1	3	-15	21	2	-17	21	.
Clc1ccc(-c2n[nH]c3c2CCCC3)cc1	14	41*	24	0	-4	42	34*
CCN1c2ccccc2-c2nc3ccccc3n2C1c1ccco1 (stereo not drawn)	2	40*	30	2	20	35	35*
C=CCn1c(-c2csc3c2CCC(C)C3)n[nH]c1=S (stereo not drawn)	30	43*	30	7	20	27	-3
O=C(CSc1ncnc2ccccc12)c1ccc2c(c1)OCCO2	33	47*	37	-3	30	46	-29
CCOC(=O)C1=CN(Cc2ccco2)S(=O)(=O)NC1c1ccc(C(F)(F)F)cc1 (stereo not drawn)	.	2	19	0	.	40	.
Clc1c(-c2ccccc2)nc2ccccn12	25	97*	2	-1	6	6	6
Cc1cc(C)cc(NC(=O)C2(c3ccccc3)CC2(Cl)Cl)c1 (stereo not drawn)	18	41*	37	-4	18	38	40*
O=C(c1cn(-c2ccccc2)nc1-c1ccc(Br)cc1)N1CCOCC1	12	50*	37	1	32	45	-10

Assay outcomes deposited in PubChem by several laboratories.
